# PMC7819943, “Rice protein-binding microarrays: a tool to detect cis-acting elements near promoter regions in rice”
# In all, about 39,000 sequences were measured (“fluorescence intensity (a.u.)”: median about 4,300, highest 2% from about 39,000 on). For the sample, the highest values were picked, then their nearest neighbours and some sequences at random.
# Biological target: T1, OsSMF1 (Oryza sativa, UniProt Q6ZLB0 1-436)
# T1 sequence: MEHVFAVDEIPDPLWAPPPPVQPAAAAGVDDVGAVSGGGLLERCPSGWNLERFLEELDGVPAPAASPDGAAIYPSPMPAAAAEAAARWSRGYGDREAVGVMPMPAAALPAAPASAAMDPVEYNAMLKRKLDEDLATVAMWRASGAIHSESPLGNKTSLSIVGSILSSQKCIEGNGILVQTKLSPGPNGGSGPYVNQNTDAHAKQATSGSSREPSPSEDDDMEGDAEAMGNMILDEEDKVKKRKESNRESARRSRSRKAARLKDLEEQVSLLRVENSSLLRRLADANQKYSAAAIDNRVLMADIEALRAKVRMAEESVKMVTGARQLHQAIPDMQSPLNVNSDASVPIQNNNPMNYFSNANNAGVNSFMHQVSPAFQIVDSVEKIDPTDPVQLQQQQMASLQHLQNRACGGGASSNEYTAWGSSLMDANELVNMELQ
# Test: protein-binding microarray (RPBM); PBS, 2% BSA, 51.3 ng/ul salmon testes DNA, 50 uM zinc acetate, 200 nM TF, 25 C, 1 h; high values mean tight binding
# Conditions: protein: recombinant; tags: N-terminal polyhistidine and DsRed monomer fusion (pET32a); chain copies: 2; label: CyDye5-dUTP incorporated in the synthesized complementary strand; 3' TTTTT single-stranded linker to array surface; dsDNA, one strand shown
# Summary of the method: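 The binding signal for each feature is its fluorescence intensity in arbitrary units. An Axon 4000B scanner was used to read a custom Agilent array that had been made double-stranded with Cy5-dUTP primer extension, blocked with 2% BSA, incubated at 25 °C for 1 h with 200 nM protein in PBS, 2% BSA, salmon testes DNA and 50 µM zinc acetate, and washed. The protein was an N-terminal polyhistidine–DsRed transcription factor fusion from E. coli BL21-CodonPlus, purified on Ni–NTA.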
row,Sequence,binding signal
1,GCTGTTGGTTGGTGCCACATCCCACGCTGCCATGCCATGCCGGAGTCACCTAGTGCAG,4910 fluorescence intensity (a.u.)
2,TTATACATGCTCACGTGGCTATGTCATTGCCCTGGGTGGGCGGAGTCACCTAGTGCAG,12000 fluorescence intensity (a.u.)
3,CCCTCAAGGGCTCAAAACACTCAAACAGTTCTACATATATCGGAGTCACCTAGTGCAG,57600 fluorescence intensity (a.u.)
4,TAAAGCTTTTATGAATGAATAGCCTCGCTGGCAAGTGGGCCGGAGTCACCTAGTGCAG,3560 fluorescence intensity (a.u.)
5,GCGGCGCATCCAGGAGGTTGAGTCGAGCACGCCACCGCTGCGGAGTCACCTAGTGCAG,3420 fluorescence intensity (a.u.)
6,ACCAACGAACGGACGCTGTCATGTCACCTCTCTTAATCTTCGGAGTCACCTAGTGCAG,3740 fluorescence intensity (a.u.)
7,TTGTATTTTGGAAATATGACGCATTAGATGTTTTATATATCGGAGTCACCTAGTGCAG,3570 fluorescence intensity (a.u.)
8,GTAGGCGCCACGTGGCGCCACGTCAGCAAAACCGCCTCCTCGGAGTCACCTAGTGCAG,24000 fluorescence intensity (a.u.)
9,TAGAATTGTCAAGTCAATGCCACGTGGGACAAAGACCTAGCGGAGTCACCTAGTGCAG,17900 fluorescence intensity (a.u.)
10,TCCTTCTATATGTTTGCACTTACGTGGGCCGTATTTATGCCGGAGTCACCTAGTGCAG,9040 fluorescence intensity (a.u.)
11,GGCTAGCGTACAGGTTAAAACGTGTCGGAATCGTCAGCGCCGGAGTCACCTAGTGCAG,4110 fluorescence intensity (a.u.)
12,CCAATTTCCGACTTCATGAGATTTATGTCTTTGTGGTCAGCGGAGTCACCTAGTGCAG,3210 fluorescence intensity (a.u.)
13,CTCTCACCATGCAAGATTTCCTTAGATTTGAGTTGAGTCACGGAGTCACCTAGTGCAG,3150 fluorescence intensity (a.u.)
14,GGTCCACCCGAATCGGAGTCAGCCAGCCAAGCCACCTAATCGGAGTCACCTAGTGCAG,4780 fluorescence intensity (a.u.)
15,CGAATTTGCTACCCCATTTCACAAATCAAAAGTGCAAAGCCGGAGTCACCTAGTGCAG,29200 fluorescence intensity (a.u.)
16,ACTGGAGCTAACCGCTGACGTGGCATTCCACGTAGGCAACCGGAGTCACCTAGTGCAG,42500 fluorescence intensity (a.u.)
17,AGCAGAGTGATCTCTGATGGTCACGGGCCGAGAAGGGAAGCGGAGTCACCTAGTGCAG,45700 fluorescence intensity (a.u.)
18,CACTCTTTATTTTATTATGACTTGATTCGTCATCAAATGTCGGAGTCACCTAGTGCAG,3870 fluorescence intensity (a.u.)
19,TCGCCCGCACGTGGCCCTCCTCTCCTCCCTCCCACCTCGTCGGAGTCACCTAGTGCAG,3380 fluorescence intensity (a.u.)
20,TCAGTAGGCCAGTAGCTAGCTGCTGCCTTCACACATCAATCGGAGTCACCTAGTGCAG,3160 fluorescence intensity (a.u.)
21,ACGGCGGGAACAATTGTGGGCGGTGGCCTTGGCCGAATCGCGGAGTCACCTAGTGCAG,55000 fluorescence intensity (a.u.)
22,GCTAGCTAAGAGCGAGCTTCATTAACATACGAGACAGAGACGGAGTCACCTAGTGCAG,4530 fluorescence intensity (a.u.)
23,GATTAAAACCAAAACTCATGATGGAAGTGGATGCATTTGCCGGAGTCACCTAGTGCAG,25500 fluorescence intensity (a.u.)
24,CGTCAGCCTGCAATCGCTTTCTGGGCCCAATAGTACGGGCCGGAGTCACCTAGTGCAG,8490 fluorescence intensity (a.u.)
25,ATCCATTGCTGCTTTCAGCTGAGTCACCAACTCCTATCCACGGAGTCACCTAGTGCAG,14100 fluorescence intensity (a.u.)
26,TAGGCAAATTACATGGCATGTGCCACGTCGTTGTTGCACCCGGAGTCACCTAGTGCAG,16500 fluorescence intensity (a.u.)
27,ACAAACCAACCAACCCTCCTCGCCGCGGCCGCCGCCACCGCGGAGTCACCTAGTGCAG,3400 fluorescence intensity (a.u.)
28,ATATCCATATCAAATTAAGCCAGGTTTGTAATTAATAACTCGGAGTCACCTAGTGCAG,9630 fluorescence intensity (a.u.)

row,Sequence,binding signal
1,GCTGGCTGGATTGCCACGTGTATGTCACGTAGGATAAAACCGGAGTCACCTAGTGCAG,14300 fluorescence intensity (a.u.)
2,TGGCTTCACTTGCAACGGTACAAGAACCACCATCACTTCCCGGAGTCACCTAGTGCAG,40100 fluorescence intensity (a.u.)
3,TCCTCCCATCTCTCTCTCTTTTGCCCACACTCTTTTCACACGGAGTCACCTAGTGCAG,5660 fluorescence intensity (a.u.)
4,TCGCTGATGAAAATGATGAGCATGGTGAGGGGAAGAAGGGCGGAGTCACCTAGTGCAG,22400 fluorescence intensity (a.u.)
5,CATCCTAACGGATTATTCTCTCAACCCCACGAACCATTCACGGAGTCACCTAGTGCAG,19200 fluorescence intensity (a.u.)
6,CTTCGTCTCCTCCTCCTCCACGTCATCCGCCTCCGCCTCCCGGAGTCACCTAGTGCAG,26000 fluorescence intensity (a.u.)
7,TGGTACATGGTGTGCCCTACCGAGCTTAGTCAACCACTTTCGGAGTCACCTAGTGCAG,3230 fluorescence intensity (a.u.)
8,TATGGGGCCGTGATATTCAATGTGATGTGCATACAGCATGCGGAGTCACCTAGTGCAG,3720 fluorescence intensity (a.u.)
9,CTTTGCCACGGCGGTCTCTCGTCCTCTTCCTCCTCTCCGCCGGAGTCACCTAGTGCAG,4190 fluorescence intensity (a.u.)
10,GGCTCGCAGAAAGGCGGACGACAAGGGCTCAGCAGGGTCACGGAGTCACCTAGTGCAG,39500 fluorescence intensity (a.u.)
11,CTACCAGACCCGTGGGCCGGCTCTGCCTCGCCTAATCCAGCGGAGTCACCTAGTGCAG,47000 fluorescence intensity (a.u.)
12,CCGCGCTCACCTGCCGGGCGTGGCGCGCCGCGGTGGCCTCCGGAGTCACCTAGTGCAG,3140 fluorescence intensity (a.u.)
13,TTCTACAACTTGGACCATAAAACGTGTAGTTTTGTGAAATCGGAGTCACCTAGTGCAG,3570 fluorescence intensity (a.u.)
14,TGTTCCTCCACGTCGCTCCGCCGCTCCGCCCGCCTTGCTTCGGAGTCACCTAGTGCAG,5090 fluorescence intensity (a.u.)
15,GCGTGGTGCTGGTCTCCAAGGATCCCGACAACATCCGCGACGGAGTCACCTAGTGCAG,5380 fluorescence intensity (a.u.)
16,CCATCTTCATCTCCATATCTTCTCCTCCTCGCGTCGGCAGCGGAGTCACCTAGTGCAG,3270 fluorescence intensity (a.u.)
17,TGAAAATATATTCAATTATTGATTCGATAAAACTAATTTACGGAGTCACCTAGTGCAG,3460 fluorescence intensity (a.u.)
18,AGTATCAGATTCCAACTCACATGCCACGTCACATGCATGCCGGAGTCACCTAGTGCAG,42200 fluorescence intensity (a.u.)
19,TCCCGCCACAAGCAACCAAGAAATCAAGAAACCGTTTCAGCGGAGTCACCTAGTGCAG,19600 fluorescence intensity (a.u.)
20,CTGAATTTGACTCTTGGATGGTGACTATGATGTCCAAGTACGGAGTCACCTAGTGCAG,45100 fluorescence intensity (a.u.)
21,GGCAACGCACCACGCTGCACGCGTCCGTGGTCGCCGCGAACGGAGTCACCTAGTGCAG,3150 fluorescence intensity (a.u.)
22,ACAGGCGAGGGTGGAACCCCGCGTGGCGAGAGCGTTGCGGCGGAGTCACCTAGTGCAG,4270 fluorescence intensity (a.u.)
23,AGTTCATTATCATCATGTAATGAATCATCATGAATCCAAACGGAGTCACCTAGTGCAG,3280 fluorescence intensity (a.u.)
24,CCTTCTTAACAGTCTGTGAAGCTCTGCCATCTCACCGTCTCGGAGTCACCTAGTGCAG,3820 fluorescence intensity (a.u.)
25,AAGCCTAAAACCTCCCCATCCACGTCACCCATCCTCCTCCCGGAGTCACCTAGTGCAG,22300 fluorescence intensity (a.u.)
26,CACCACTACCACGATCAGGCCCAAGAGATGATAAAGTGGCCGGAGTCACCTAGTGCAG,46500 fluorescence intensity (a.u.)
27,TGTGATGTGGGCATGCGTGTGCGCACGTGTTCTATTGGTGCGGAGTCACCTAGTGCAG,17600 fluorescence intensity (a.u.)
